Screening data deposited in PubChem BioAssay by several laboratories.
UBC9 SUMO inh: inhibitors of in vitro SUMOylation cascade, primary screen, biochemical, HTRF, uHTS; HTRF SUMOylation assay, SAE1/SAE2 + UBC9; 0.36% of 290,000 active; AID 2006, 2009; SUMO-conjugating enzyme UBC9 (Homo sapiens), P63279; inhibition, % at 35 µM; in the data active = inhibition above about 50%, passing the limit was not always enough
Target sequence (P63279 whole entry, looked up): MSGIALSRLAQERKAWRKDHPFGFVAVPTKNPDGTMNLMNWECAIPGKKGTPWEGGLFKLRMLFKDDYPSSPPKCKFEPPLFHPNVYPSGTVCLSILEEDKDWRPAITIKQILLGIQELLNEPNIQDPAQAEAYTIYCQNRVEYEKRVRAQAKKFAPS
PABP FP inh: PABP poly(A) RNA binding inhibitors, primary screen, biochemical, fluorescence polarization, uHTS; Polyadenylate-binding protein 1 (Homo sapiens), P11940; inhibition, % at 35 µM; 1% of 290,000 active; AID 2014, 2009;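 note: calls also rest on retests at 20 µM and on dose response follow-up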
eIF4H FP inh: human eIF4H binding inhibitors, primary screen, translation initiation inhibitor project, biochemical, uHTS, fluorescence polarization; eIF4H fluorescence polarization binding assay; inhibition, % at 35 µM; 0.94% of 290,000 active;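 note: calls also rest on retests at 20 µM and on dose response follow-up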
ALR inh: inhibitors of human ALR sulfhydryl oxidase, primary screen, biochemical, H2O2 detection, HRP-luminol luminescence, single point | 3.8% of 290,000 active | inhibition, % (concentration not given with the values) | purified ALR, DTT oxidation;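 active = mean replicate inhibition above about 79%, with every replicate also reaching it, limit read from the data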
Target sequence (P55789 whole entry, looked up): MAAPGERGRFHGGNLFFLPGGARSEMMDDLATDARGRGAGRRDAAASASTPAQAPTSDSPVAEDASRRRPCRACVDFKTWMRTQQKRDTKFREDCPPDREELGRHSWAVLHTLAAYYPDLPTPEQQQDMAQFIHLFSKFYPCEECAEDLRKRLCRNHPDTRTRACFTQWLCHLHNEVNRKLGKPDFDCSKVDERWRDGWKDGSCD
MLLE-PAM2 inh: inhibitors of PABP1 MLLE–PAM2 peptide binding, primary screen, biochemical, fluorescence polarization, FITC-PAM2, GST-MLLE; inhibition, % at 20 µM; 0.36% of 360,000 active; AID 588489, 2011; in the data active = inhibition above about 35%, passing the limit was not always enough;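 note: plate controls were DMSO wells with GST-MLLE for no effect and wells lacking GST-MLLE protein for full effect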
Efflux pump inh: inhibitors of Candida efflux pumps in yeast, primary screen, S. cerevisiae, Nile Red, multiplex; 0.44% of 330,000 active; inhibition, % at 10 µM; S. cerevisiae Candida pump triplex;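 active = plate passing quality check with inhibition over a set limit, or well fluorescence over plate mean plus 4 SD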;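 note: Nile Red retained in pooled yeast measured as flow cytometry median fluorescence; 0% = buffer negative control and 100% = Enniatin B positive control; higher means more Nile Red kept so more efflux inhibition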
Numbers without * were called inactive; ? = inconclusive; . = no result given; + = active, no number. Most compounds without a hit are left out; they make up all but 4.7% or so of the library. Unless noted, the rule behind the calls is not given here.

SMILES	UBC9 SUMO inh	PABP FP inh	eIF4H FP inh	ALR inh	MLLE-PAM2 inh	Efflux pump inh
CC(C)c1ccc(O)c(NC(=O)c2cccnc2)c1	-2.2	1.4	0.1	88.7*	-0.5	0.0
C[C@H]1CN([C@@H](C)CO)C(=O)CCCn2nncc2CO[C@@H]1CN(C)S(=O)(=O)c1ccc(-n2cccn2)cc1	.	.	.	.	-10.6	.
C=C1CCN([C@@H](Cc2ccccc2)C(=O)NCCC(C)C)S(=O)(=O)c2ccccc21	.	.	.	-10.9	-8.2	-0.1
CCCCNC(=O)c1nc(C2CCN(S(=O)(=O)c3cccc(C(F)(F)F)c3)CC2)oc1-c1cccc(C(F)(F)F)c1	.	.	.	.	8.8	.
CN1CN(C)c2cccc3cccc1c23	34.7	45.9	89.5	98.2*	27.9	0.0
Cc1nn(-c2ccccc2)c2sc(C(=O)NNC(=O)COc3ccccc3)cc12	55.4*	-7.4	-0.9	-4.7	0.7	-0.1
CCCCC1=CC2=CC(=O)C(C)(OC(=O)CC)C(=O)C2=CN1CCc1ccc(Br)cc1 (configuration not stated)	14.4	12.1	2.9	-11.3	-11.7	0.3
CCCc1cc(=O)oc2c(CN3CCOCC3)c(O)ccc12	18.9	1.6	3.5	12.4	1.1	-0.2
Cc1ccc(NC2c3ccccc3C(=O)N2CCN2CCOCC2)cc1 (configuration not stated)	17.4	1.8	-3.8	97.9*	4.6	0.0
CCN(CC)C(=O)C(=O)N/N=C/c1ccc(C(=O)OC)cc1	-9.1	3.7	12.6	-0.8	1.7	0.0
COc1cc(-c2nc(S(=O)(=O)c3ccc(Cl)cc3)c(N3CCOCC3)o2)cc(OC)c1OC	-4.8	1.5	-2.9	-7.7	2.0	0.1
Cc1noc(C)c1NC(=O)Nc1cccc2c1O[C@H](CN(C)C(=O)NC(C)C)[C@@H](C)CN([C@H](C)CO)C2=O	.	.	.	-2.3	6.6	0.0
O=C1NC(=O)/C(=C\c2ccc(O)cc2O)S1	37.7	?	?	99.0*	21.7	0.1
CC(C)c1ccc(NC2CCCN(C(=O)CCN3CCCCC3=O)C2)cc1 (configuration not stated)	-5.6	0.8	-2.1	97.5*	7.2	-2.2
O=C(Nc1cc(SCCO)cc([N+](=O)[O-])c1)c1ccc(Br)o1	-8.5	3.9	0.6	-80.8	7.5	0.3
COc1cccc(/C=N/NC(=O)CC2C(=O)NN=C2C)c1OC (configuration not stated)	13.3	0.2	-5.3	15.7	-0.5	-0.1
Cc1ccc(N2CC(O)Cn3c2nc2c3c(=O)n(C)c(=O)n2C)cc1 (configuration not stated)	10.1	0.0	5.5	-0.8	-0.1	-0.1
CCC(C)c1ccc(O)c(NC(=S)NC(=O)c2cccnc2)c1 (configuration not stated)	-9.4	3.7	14.7	98.2*	15.1	0.0
COc1ccc(NS(=O)(=O)c2ccc(N3CCOCC3)c(NC(=O)c3ccccc3Cl)c2)cc1	-21.8	9.5	0.3	4.3	4.8	-0.1
O=C(O)c1ccc(-c2nc(-c3ccccc3)c(-c3ccccc3)[nH]2)cc1	45.1	1.9	4.2	98.1*	23.9	0.1
CCOC(=O)C1CCN(C(=O)C2CCCN(S(=O)(=O)c3ccc(OCC)c(Cl)c3)C2)CC1 (configuration not stated)	.	.	.	-16.7	9.8	-0.1
CN(CCC#N)S(=O)(=O)c1cc2c3c(c1)CCN3C(=O)CC2	7.8	5.7	2.0	-7.2	-12.0	0.2
O=C1Nc2ccc3c(c2C1=Cc1cc2c(cc1Br)OCO2)OCO3	.	.	.	.	5.8	.
CCc1noc(C)c1C(=O)OC(C)C(=O)c1c(C)[nH]c2ccccc12 (configuration not stated)	.	.	.	2.6	3.7	0.0
CCOC(=O)C1=C(C)N=c2s/c(=C/c3ccc(OCC(=O)O)c(OC)c3)c(=O)n2C1c1ccc(Cl)cc1 (configuration not stated)	.	.	.	-7.1	-167.7	-0.2
SMILES	UBC9 SUMO inh	PABP FP inh	eIF4H FP inh	ALR inh	MLLE-PAM2 inh	Efflux pump inh
CCN(CC)C(=O)CSc1nc(O)cc(=O)n1-c1ccccc1OC	-5.0	-5.5	0.9	98.9*	16.1	0.1
CC1=C(c2ccccc2)[N+](=O)C2(CCCC2)N1[O-]	10.0	-1.3	-2.6	-1.0	-28.7	0.0
Cc1oc(-c2cccs2)nc1CS(=O)CC(=O)NC1CCCCCC1 (configuration not stated)	-3.4	3.4	8.0	98.6*	14.1	0.1
Cc1nn(CCc2n[nH]c(=S)n2-c2ccc(F)c(Cl)c2)c(C)c1[N+](=O)[O-]	5.5	-0.8	-4.1	91.5*	-6.8	0.0
CC1(C)CC(=O)C2=C(C1)Nc1cc3c(cc1C2c1ccc2c(c1)OCO2)OCO3 (configuration not stated)	21.4	-7.3	0.4	-23.7	-6.9	-0.4
O=[N+]([O-])c1cc(S(=O)(=O)O)cc([N+](=O)[O-])c1NN(c1ccccc1)c1ccccc1	3.5	17.7	-3.3	98.5*	-12.4	-0.2
N#CC1=C(N)Oc2n[nH]c(-c3cccs3)c2C1c1ccncc1 (configuration not stated)	13.4	9.8	-10.6	.	5.5	-0.1
O=C(O)c1ccc(C2Nc3ccccc3C(=O)N2Cc2ccccc2)cc1 (configuration not stated)	6.0	9.3	5.0	2.3	-13.8	0.1
Cc1ccc2nc(SCC(=O)Nc3ccc(C)c([N+](=O)[O-])c3)[nH]c2c1	-18.8	-2.4	3.2	87.4*	-124.6	0.0
COc1ccc(CNC(=O)CS(=O)(=O)Cc2nc(-c3cccc(OC)c3)oc2C)cc1	18.0	7.7	4.3	90.5*	1.4	0.0
OCCNc1nc(N2CCN(c3ccccc3)CC2)nc2ccccc12	8.9	3.1	-22.8	98.0*	1.5	0.0
O=S(=O)(c1ccc(F)cc1)c1nc(-c2ccco2)oc1NCCCn1ccnc1	.	.	.	.	-8.9	.
Cc1cccc(C)c1NC(=O)c1ccc2sc([C@@H]3O[C@H](CO)[C@H](O)[C@H](O)[C@H]3O)nc2c1	.	.	.	.	13.2	.
C/C=C/C=C/C(=O)[C@@H]1[C@@H]([C@]2(C)OC(=O)C(C)=C2O)[C@H]2/C(=C(O)/C=C/C=C/C)C(=O)[C@]1(C)C(=O)C2(C)O (some centres not stated)	29.8	40.1	60.7*	12.3	-7.5	-0.2
COc1ccccc1N1CCN(C2CCCN(C(=O)C3=NN(C)C(=O)CC3)C2)CC1 (configuration not stated)	3.1	-2.4	-20.3	11.0	-5.5	0.0
CCCCNC(=O)C1(C)CCCCN1C(=O)c1ccc(C#N)cc1 (configuration not stated)	.	.	.	.	0.0	.
O=C(COC(=O)/C=C/c1ccco1)Nc1ncc(Cl)cc1Cl	9.6	59.1*	78.9*	5.6	4.7	0.0
FC(F)(F)c1ccccc1NC(=S)Nc1cccc2cnccc12	94.7	+	94.5*	.	6.7	.
COc1ccc(-n2c(C)cc(/C=C3\SC(=S)N(Cc4ccco4)C3=O)c2C)cc1	21.4	5.9	36.5	-12.1	-126.5	0.5
CC(C)(C)NC(=O)NC(=O)CSc1n[nH]c(-c2ccccc2Br)n1	8.7	-2.7	-5.6	96.3*	-2.5	0.2
CN(C)c1ccc(Cl)cc1N	14.5	-15.2	69.1*	-5.3	-1.4	-0.2
C[C@@H]1CCCCO[C@@H](CN(C)Cc2ccc(Cl)c(Cl)c2)[C@@H](C)CN([C@H](C)CO)C(=O)c2cc(NC(=O)CCC(F)(F)F)ccc2O1	.	.	.	.	-10.4	.
